# Results from PubChem BioAssay AID493248 (Broad Institute, 2011).
# In all, about 2,300 compounds went through this assay and about 1,400 (61%) were called active. Not shown: some 7% with an inconclusive outcome. The rule behind the calls is not given here. The set was probably picked from earlier hits. Not all results are given here. Results with a measured potency or affinity are listed apart.
# Target: FAD-linked sulfhydryl oxidase ALR (Homo sapiens) (UniProt P55789)
# Test: ALR-catalysed DTT oxidation blockers – biochemical, H2O2 detection, luminescence, cherry-pick, dose response (AID 493248)
# Conditions: purified ALR, H2O2 HRP-luminol luminescence; at 10 µM (top of the series)
# Chain of FAD-linked sulfhydryl oxidase ALR (Homo sapiens) (P55789 whole entry, looked up): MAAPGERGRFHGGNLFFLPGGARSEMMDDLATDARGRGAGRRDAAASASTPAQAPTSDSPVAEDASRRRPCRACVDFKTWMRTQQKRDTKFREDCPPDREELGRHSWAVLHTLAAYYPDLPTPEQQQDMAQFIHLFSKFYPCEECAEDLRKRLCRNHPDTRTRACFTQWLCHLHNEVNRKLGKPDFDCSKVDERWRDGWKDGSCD
row,Compound,"activity change, negative = inhibition [%]"
1,Cn1nnnc1SCc1ccc(C(=O)Nc2nccs2)cc1,-48.1
2,O=C1NCCCc2c1oc1ccc(O)cc21,36.1
3,Nc1nn2cc(-c3ccccc3)nc2c2ccccc12,-12.4
4,COC(=O)CNS(=O)(=O)c1ccc(Cc2ccc(S(=O)(=O)NCC(=O)OC)cc2)cc1,3.52
5,CCCc1cc(=O)[nH]c(Nc2ccc(O)cc2)n1,-100
6,Cn1cccc1C(=O)OCc1csc(-c2ccccc2)n1,0.233
7,O=C(c1cc(C2CC2)on1)N1CCN(c2ccccc2)CC1,-8.71
8,O=C(c1ccc(Cl)s1)N1CCN(c2ccccc2)CC1,-20
9,Cc1cc(C(=O)CC#N)c(C)n1CC(F)(F)F,-17.1
10,COc1cccc(/C=N/NC(=O)CNC(=O)c2cccnc2)c1O,-19
11,CCN1CCSc2ccc(C(=O)NCc3cccc(F)c3)cc21,16
12,CCCC(C(=O)O)n1c(O)c(C=C2N=c3ccccc3=N2)sc1=S (centres undefined),-50.1
13,O=C(c1ccco1)n1nc(-c2ccccc2)nc1NCc1ccco1,-41.9
14,O=[N+]([O-])c1cc2c(cc1/C=N/n1c(-c3ccccc3)n[nH]c1=S)OCO2,-34.5
15,CC(C)c1cc(C(=O)N/N=C/c2ccco2)n[nH]1,21.6
16,CC(=C\c1ccccc1)/C=C1/SC(=O)N(CCCC(=O)Nc2ccc(C(=O)O)cc2)C1=O,1.78
17,S=c1[nH]nc(Cc2ccccc2)n1-c1ccccc1,-7.81
18,CC(=O)Oc1ccc(Nc2ccccc2)cc1,-1.83
19,COc1ccc2oc3cc(C)[n+]([O-])c(-c4ccc(C)cc4)c3c2c1,-57.4
20,O=C(O)CC/C(=C\c1ccccc1[N+](=O)[O-])c1nc2ccccc2s1,-55.4
21,COc1ccc(-c2noc(CN3CCN(c4ccccc4F)CC3)n2)cc1OC,-0.443
22,C(=N\Nc1ncnc2ccccc12)/c1ccccc1,-47.4
23,O=C(O)CCCN1C(=O)/C(=C\c2ccc(-c3nc4ccccc4s3)o2)SC1=S,-22.6
24,COc1cc(/C=C2\SC(=S)N(NC(=O)c3ccc(O)cc3)C2=O)ccc1O,-100
25,COc1ccc(OC)c(NC(=O)CN(c2ccc(C(C)C)cc2)S(=O)(=O)c2c(C)noc2C)c1,28.2
26,COc1ccc(C(=O)N/N=C(/C)c2ccc(N3CCCCC3)cc2)cc1,-0.469
27,COc1cc(NC(=O)NCCN2CCN(c3ccccc3)CC2)cc(OC)c1OC,-25.8

row,Compound,"activity change, negative = inhibition [%]"
1,COc1ccc(NC(=O)c2cccnc2N2CCCC2)cc1,19.3
2,COc1c(C)cccc1C(=O)Nc1ccc(CN2CCCCC2)cc1,7.1
3,CCCN1C(=O)c2ccc(C(=O)Nc3ccccc3C(=O)O)cc2C1=O,-23.6
4,O=C(Nc1cc([N+](=O)[O-])ccc1O)c1ccc2c(c1)C(=O)N(Cc1ccco1)C2=O,-17.4
5,COc1ccc(C)cc1NCc1ccc(OC)c(C)c1OC,-55.4
6,Cc1ccc(N2CC(=O)N(NC(=O)CN3CCN(c4ccccc4)CC3)CC2=O)cc1,-47.4
7,COc1ccc(C(=O)N/N=C/C2CC=CCC2)cc1OC (centres undefined),-39.6
8,CN1C(=O)C2C(c3ccc(N(C)C)cc3)=NN(Cc3ccccc3)C2C1=O (centres undefined),-0.925
9,Fc1ccc(-n2c(-c3ccc4c(c3)OCO4)n[nH]c2=S)cc1Cl,-56.2
10,Cc1nc2cc(N)ccc2n1-c1ccccc1,367
11,CC1=Nc2ccccc2N=C(N)C1c1ccccc1 (centres undefined),-61.3
12,Cc1cc(C(=O)NNc2ccc(F)cc2F)no1,5.89
13,COc1cc(C(=S)N(C)C)ccc1O,-5.3
14,O=Cc1ccc(O)c(O)c1,-17.2
15,Oc1ccc(/C=N/N=C/c2ccc(O)cc2)cc1,256
16,Oc1ccc(N=Cc2ccc(O)c(O)c2)cc1,102
17,CC(C)CNC(=O)C(=O)N/N=C/c1cccs1,-15.3
18,CCn1c(O)c(/C=N/n2cnnc2)sc1=S,-33
19,Cc1cccc(NCCNc2cccc(C)c2)c1,-44.1
20,C/C(=N\NC(=O)CCCNc1ccc(C)cc1)c1ccccn1,419
21,Cc1cccc(N/N=C/c2ccncc2)c1,-105
22,CC(C)C(=O)c1ccc(O)c(O)c1,-24.1
23,Cc1cccc(Nc2nc(N)nc(CCl)n2)c1C,-38.4
24,CN(C)CCC(=O)N1c2ccccc2Sc2ccc(C(F)(F)F)cc21,-13.8
25,CCNc1nc(OC)nc(N(OC)S(=O)(=O)c2ccc(C)cc2)n1,-55.8
26,O=S(=O)(Cc1ccccc1)N(O)c1ccccc1,-38.7
27,CCCN1C(=O)c2cc(C(=O)NC3CCCCCC3)ccc2C1O (centres undefined),-16.6

row,Compound,"activity change, negative = inhibition [%]"
1,CC(C)(O)C#Cc1ccc(C(=O)NC2CCCCC2)s1,-45.6
2,Nc1c(Cl)ncnc1N/N=C/c1cccc(O)c1,-7.72
3,O=C(CCn1cnc2ccccc21)N/N=C/c1ccc(O)cc1,-88.9
4,Cc1ccc(NC(=O)CCC(=O)N/N=C/c2ccc(O)cc2)cc1,-2.67
5,O/N=C/c1cccn1-c1ccc(O)cc1,-99.2
6,O=C(C[n+]1ccccc1)N/N=C/c1ccc(O)cc1,-108
7,O=c1oc2ccccc2n1CSC1=NCCS1,-21.8
8,O=[n+]1cc(-c2cc3ccccc3o2)n([O-])c2c1CCCC2,-33.9
9,Cc1cc(Nc2ccccc2)n(CCC#N)n1,-16.4
10,CC(C)NC(=O)c1ccccc1S(=O)c1ccccc1C#N (centres undefined),-2.78
11,CN(C)c1ccc(/C(=N\O)C(F)(F)F)cc1,-20
12,Cc1ccc(Nc2c(F)c(F)c(F)c(F)c2C(=O)O)c(C)c1,-51.9
13,O=C(O)c1ccccc1Nc1ccccc1,-21
14,Cc1ccc(O)c(-c2cc(C(F)(F)C(F)F)[nH]n2)c1,3.95
15,COc1ccc([N+](=O)[O-])cc1NC1CCCCC1,-14.6
16,COc1ccc(CCC(=O)N2CCCC(Nc3ccc(OC)cc3)C2)cc1 (centres undefined),9.94
17,Cc1ccc2[nH]cc(CCNC(=O)c3cccnc3)c2c1,-59.6
18,Cn1c(=O)c2c(-c3ccccc3)n(-n3cnnc3)cc2n(C)c1=O,-14.5
19,C=CCN1CCc2cc(O)c(O)cc2C(c2ccccc2)C1 (centres undefined),-91.4
20,Cc1cccc(C2CN(C)CCc3c2cc(O)c(O)c3Cl)c1 (centres undefined),-100
21,Cn1c(=O)[nH]c(=O)c2c1[nH]c(=S)n2Cc1ccc(Cl)cc1,-38.6
22,CCCCCn1c(Br)nc2c1c(=O)n(CC(N)=O)c(=O)n2C,-20.4
23,CCN1CCN(Cc2nc3c(c(=O)n(C)c(=O)n3C)n2CC(=O)c2ccccc2)CC1,13.8
24,N#C/C(N=Nc1ccccc1O)=N\Nc1ccccc1O,22.3
25,CC(C)(C)Nc1c(-c2cccs2)nc2ccccn12,-39.4
